Screening results as filed in PubChem.
H9c2 protect: cardioprotection against H2O2-induced cell death, primary screen, uHTS, H9c2 cells, ATPLite luminescence; H9c2 cardiomyocytes, H2O2 injury protection, 2 h; protection from H2O2 cell death, % at 20 µM; hit rate 0.63% among 360,000; AID 588492, 2011;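 active means compounds giving at least 50% protection of heart cells from peroxide-induced death in the single-dose screen, raw or plate-pattern-corrected value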;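 further: 0% = DMSO wells with peroxide and 100% = DMSO wells without peroxide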
Rtt109 Vps75: inhibitors of C. albicans Rtt109/Vps75 HAT, primary screen, biochemical, ThioGlo CoA-SH fluorescence, plate reader; inhibition, % at 34.9 µM; purified Rtt109/Vps75, 4 h; hit rate 0.16% among 330,000;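 active means inhibition of at least 50% in every replicate; inconclusive means best replicate reaches 50% inhibition but some replicates fall short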
ABHD5 PLIN5 PPI: ABHD5-PLIN5 interaction inhibitors, primary screen, cell lysate, split luciferase complementation, luminescence; Perilipin-5 (Homo sapiens) + 1-acylglycerol-3-phosphate O-acyltransferase ABHD5 (Homo …; Split G. princeps luciferase complementation, 4 h; inhibition, % at 4 µM; hit rate 0.78% among 360,000;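 active means inhibition above the mean inhibition across every tested compound plus 3 SD, cut at about 22% in these data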;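 further: 0% = DMSO only wells and the 100% control is not disclosed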
Target sequence (Q00G26 whole entry, looked up): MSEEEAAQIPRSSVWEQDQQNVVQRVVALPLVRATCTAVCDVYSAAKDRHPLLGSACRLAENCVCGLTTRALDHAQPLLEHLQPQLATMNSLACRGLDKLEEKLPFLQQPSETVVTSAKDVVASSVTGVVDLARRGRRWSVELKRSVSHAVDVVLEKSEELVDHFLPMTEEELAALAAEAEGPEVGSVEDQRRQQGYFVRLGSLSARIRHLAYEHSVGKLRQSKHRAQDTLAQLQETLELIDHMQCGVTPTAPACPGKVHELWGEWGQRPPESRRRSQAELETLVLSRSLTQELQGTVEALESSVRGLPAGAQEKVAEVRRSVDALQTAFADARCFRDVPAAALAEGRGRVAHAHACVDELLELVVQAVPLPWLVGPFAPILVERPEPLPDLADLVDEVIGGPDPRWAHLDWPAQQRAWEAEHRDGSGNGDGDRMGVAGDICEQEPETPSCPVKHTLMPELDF
Target sequence (Q8WTS1 whole entry, looked up): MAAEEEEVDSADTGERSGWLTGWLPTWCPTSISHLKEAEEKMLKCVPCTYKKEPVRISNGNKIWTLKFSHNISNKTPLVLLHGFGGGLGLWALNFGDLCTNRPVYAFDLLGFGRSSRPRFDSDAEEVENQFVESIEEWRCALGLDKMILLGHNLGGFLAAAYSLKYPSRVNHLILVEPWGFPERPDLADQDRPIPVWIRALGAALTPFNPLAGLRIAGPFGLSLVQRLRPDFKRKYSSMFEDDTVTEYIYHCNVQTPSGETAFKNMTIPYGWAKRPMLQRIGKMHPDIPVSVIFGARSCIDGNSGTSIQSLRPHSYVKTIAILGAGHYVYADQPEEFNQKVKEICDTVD
DAGLB inh: DAGLB lipase inhibitors, primary screen, biochemical, fluorescence, HTS. Diacylglycerol lipase-beta (Homo sapiens), Q8NCG7. hit rate 0.059% among 340,000. inhibition, % at 5.17 µM. AID 504411, 2011. HEK293T DAGLB membrane lysate, EnzChek fluorogenic substrate; in the data active means inhibition above about 34%;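 further: 0% = enzyme with vehicle and 100% = wells lacking enzyme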
HGIII-sPLA2 inh: human group III sPLA2 inhibitors, primary screen, biochemical, QFRET, BODIPY PC-A2 liposome substrate; Group 3 secretory phospholipase A2 (Homo sapiens), Q9NZ20; QFRET BODIPY PC-A2 liposome hydrolysis, fluorescence; inhibition, % at 12.2 µM; hit rate 0.56% among 370,000;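 active means inhibition above mean plus 3 SD of compounds lying within the high and low control bounds, cut at about 19% in these data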;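 further: 0% = median of test compound wells and 100% = no enzyme DMSO wells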
Myeloid diff MLP: induction of myeloid progenitor differentiation, primary screen, cell-based, flow cytometry, MLPCN library; AID 624256, 2012; calls only at 10 µM; hit rate 1% among 360,000; ER-HoxA9 myeloid progenitors, lysozyme-GFP differentiation;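 active means normalized GFP-positive differentiation at or above the plate's own cutoff, the solvent-only control mean plus 3 SD; inconclusive means no clear call, values can overlap the other calls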;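 further: cells exposed to compound for four days before flow analysis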
sPLA2 confirm: human group III sPLA2 inhibitors, confirmation, biochemical, QFRET, triplicate | recombinant hGIII-sPLA2, BODIPY PC-A2 QFRET fluorescence | inhibition, % at 12.2 µM | hit rate 34% among 2,000 | shares compounds with HGIII-sPLA2 inh;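 active means mean inhibition across triplicates above the hit cutoff set in the earlier primary screen, cut at about 19% in these data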;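 further: 0% = enzyme with DMSO and 100% = DMSO wells lacking enzyme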
535nm interf: 535nm fluorescence optical interference, confirmation, artefact control for HGIII-sPLA2 inhibitor project, biochemical, QFRET. inhibition, % at 12.2 µM. BODIPY FL product fluorescence interference. hit rate 8.5% among 2,000. shares compounds with HGIII-sPLA2 inh. AID 743282, 2014;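 active means average inhibition above the solvent-only control mean plus 3 SD, cut at about 6% in these data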;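 further: 0% = DMSO with substrate plus product and 100% = DMSO with substrate alone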
535nm interf DR: 535nm fluorescence optical interference, dose response, artefact control for HGIII-sPLA2 inhibitor project, biochemical, QFRET. IC50, µM. shares compounds with HGIII-sPLA2 inh. 240 tested, under 10 active. BODIPY FL product fluorescence interference, cell-free;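 active means IC50 at or below 10 µM; inactive means IC50 above 10 µM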
* = called active by the depositor; i = inactive; ? = inconclusive; / = no result shown; + = active, no number. Shown are actives, neighbours in structure and some others; about 2.9% of the full set was active somewhere.

SMILES	H9c2 protect	Rtt109 Vps75	ABHD5 PLIN5 PPI	DAGLB inh	HGIII-sPLA2 inh	Myeloid diff MLP	sPLA2 confirm	535nm interf	others
C=CCSc1nc2sc3c(c2c(=O)[nH]1)CC(C)(CC)OC3 (stereo unspecified)	-3	/	-4	1	-6	i	/	/
c1ccc2cc(Cn3ccc4ccc(-c5ccc6ccn(Cc7ccc8ccccc8c7)c6c5)cc43)ccc2c1	/	/	/	/	14	/	/	/
COc1ccc(/C=C2\SC(=O)N(CC(=O)NCCC(C)C)C2=O)cc1OC	-5	1	1	-7	0	i	/	/
O=C(NC1CCN(C(=S)Nc2ccc(Cl)cc2)CC1)c1ccco1	2	18	5	0	5	i	/	/
COc1ccc(NC(=O)Nc2cnccn2)cc1	-1	-11	-1	1	22*	i	2	-4
CCCCCCn1c(=O)n2n(c1=O)[C@@H]1CN(S(=O)(=O)c3ccc(C)cc3)C[C@]1(O)[C@@H](OC(=O)NCC1CCCCC1)C2	0	/	-20	4	-15	i	/	/
CSc1nnc(-c2cc(C)on2)n1-c1ccccc1	3	-3	-5	0	20*	i	-3	-3
CO/N=C1\CCn2c1c(C)c1ccccc12	-3	-5	-6	-2	20*	i	14	-7
CC(=O)Nc1sc(N/N=C\c2cccc(Cl)c2)nc1-c1cccs1	-8	-3	-23	3	25*	i	35*	14*
O=C(O)c1cccc(-n2c(/C=C/c3ccccc3)nc3ccccc3c2=O)c1	4	1	-4	4	-15	i	/	/
COc1cccc(C=NNC(=S)NC2CC3CCC2C3)c1O (stereo unspecified)	/	/	/	/	26*	/	31*	7.8*
CCc1ccc(-c2cnc3ccccc3n2)cc1NC(=O)CNC(=O)c1ccccc1	-4	-3	-6	-1	8	i	/	/
Cc1cccc(C)c1NC(=S)Nc1ccc(F)cc1	1	4	-3	-1	5	i	/	/
Oc1ccccc1C=NNC(=S)NC1CC2C=CC1C2 (stereo unspecified)	10	/	-2	4	21*	i	24*	6
Cc1ccc(Cn2cccc2C2=NC(C)CO2)cc1 (stereo unspecified)	-2	-5	-3	-2	21*	i	-6	-9
CCOc1ccc(/C=C2\NC(=S)NC2=O)cc1	-27	/	0	1	24*	i	23*	-4
CCOC(=O)CCC(NC(=O)CCCC(=O)NC(CCC(=O)OCC)C(=O)OCC)C(=O)OCC (stereo unspecified)	-2	-9	-5	1	22*	i	1	-6
CC1CCN(CCCCOc2ccc(Br)cc2)CC1	16	6	6	-1	20*	i	4	-14
O=C(CSCc1ccccc1Br)NNC(=S)NCc1ccco1	1	9	10	2	40*	i	48*	8.8*
CC(NC(=O)Cc1ccccc1[N+](=O)[O-])c1ccccc1 (stereo unspecified)	/	/	/	/	23*	/	-4	-4
COc1cccc(CN2CCNC(=O)C2CC(=O)NCCc2ccccn2)c1 (stereo unspecified)	5	5	1	-4	-1	i	/	/
S=c1[nH]nc(-c2ccccc2)c2ccccc12	3	-6	-4	-3	20*	i	25*	-3
O=C(Nc1ccccc1Oc1ccccc1)c1cc([N+](=O)[O-])ccc1Cl	-1	-6	3	-5	23*	i	14	-5
C(=C\N1CCCCCC1)/c1nnnn1-c1ccc(-c2ccccc2)cc1	7	1	2	-2	20*	i	5	-4
COC(=O)c1c(NC(=O)CSc2nc3nc(C)cc(C)n3n2)sc(C)c1C	6	/	-3	-2	0	i	/	/
SMILES	H9c2 protect	Rtt109 Vps75	ABHD5 PLIN5 PPI	DAGLB inh	HGIII-sPLA2 inh	Myeloid diff MLP	sPLA2 confirm	535nm interf	others
CC(C)=CCC/C(C)=C/CNC(=O)C[C@H]1C[C@H](C(=O)N2CCCCC2)[C@@]2(CCc3ccccc3)c3[nH]c4ccc(Cl)cc4c3CCN2C1=O	11	1	-5	-1	9	i	/	/
O=C(Nc1nc(-c2ccccn2)cs1)c1ccc(Br)s1	48	5	1	-2	38*	?	27*	0
CCNC(=S)NNC(=O)c1c(Cl)c(C)nn1C	9	-2	0	1	21*	i	9	-4
CCOCCCn1c(-c2ccc(Cl)cc2)n[nH]c1=S	3	1	-2	0	22*	i	19	2
Cc1ccc(OCCn2c(=O)oc3ccc(C)cc32)cc1	-1	7	-3	-17	-9	i	/	/
O=C(O)CC1S/C(=N/N=C/c2ccccn2)NC1=O (stereo unspecified)	3	3	-3	0	0	i	/	/
COc1ccc(C)cc1NCc1ccc([N+](=O)[O-])cc1	-7	1	-4	1	19*	i	15	-2
CN(C)C=NC1=NN(c2cccc(C(F)(F)F)c2)CC1	-5	-2	-7	2	21*	i	-5	-3
COc1cc(NC(=O)c2ccccc2Cl)ccc1NC(=O)c1cccs1	4	11	-3	-2	0	i	/	/
O=C(NNC(=O)c1ccc2ccccc2c1)c1cccc(F)c1	1	-2	1	-1	-20	i	/	/
O=C(COC(=O)c1ccc[nH]c1=O)Nc1cc(S(=O)(=O)N2CCCCC2)ccc1Cl	-2	-2	2	-1	3	i	/	/
